JMJD2A Tudor inh – inhibitors of human JMJD2A Tudor domain; O75164; AlphaScreen JMJD2A-Tudor / H3K4me3 peptide binding; Potency, µM (highest dose often 114 µM), for the others: at the top dose activity change, negative = inhibition, hits mostly inhibitors; actives 4.4% (n = 390,000); also: % is scaled to controls: 0 for no effect and ±100 for the full control effect; nearly all actives have a fitted effect of over 50% in size
Target sequence (O75164 whole entry, looked up, the tested form may be a part): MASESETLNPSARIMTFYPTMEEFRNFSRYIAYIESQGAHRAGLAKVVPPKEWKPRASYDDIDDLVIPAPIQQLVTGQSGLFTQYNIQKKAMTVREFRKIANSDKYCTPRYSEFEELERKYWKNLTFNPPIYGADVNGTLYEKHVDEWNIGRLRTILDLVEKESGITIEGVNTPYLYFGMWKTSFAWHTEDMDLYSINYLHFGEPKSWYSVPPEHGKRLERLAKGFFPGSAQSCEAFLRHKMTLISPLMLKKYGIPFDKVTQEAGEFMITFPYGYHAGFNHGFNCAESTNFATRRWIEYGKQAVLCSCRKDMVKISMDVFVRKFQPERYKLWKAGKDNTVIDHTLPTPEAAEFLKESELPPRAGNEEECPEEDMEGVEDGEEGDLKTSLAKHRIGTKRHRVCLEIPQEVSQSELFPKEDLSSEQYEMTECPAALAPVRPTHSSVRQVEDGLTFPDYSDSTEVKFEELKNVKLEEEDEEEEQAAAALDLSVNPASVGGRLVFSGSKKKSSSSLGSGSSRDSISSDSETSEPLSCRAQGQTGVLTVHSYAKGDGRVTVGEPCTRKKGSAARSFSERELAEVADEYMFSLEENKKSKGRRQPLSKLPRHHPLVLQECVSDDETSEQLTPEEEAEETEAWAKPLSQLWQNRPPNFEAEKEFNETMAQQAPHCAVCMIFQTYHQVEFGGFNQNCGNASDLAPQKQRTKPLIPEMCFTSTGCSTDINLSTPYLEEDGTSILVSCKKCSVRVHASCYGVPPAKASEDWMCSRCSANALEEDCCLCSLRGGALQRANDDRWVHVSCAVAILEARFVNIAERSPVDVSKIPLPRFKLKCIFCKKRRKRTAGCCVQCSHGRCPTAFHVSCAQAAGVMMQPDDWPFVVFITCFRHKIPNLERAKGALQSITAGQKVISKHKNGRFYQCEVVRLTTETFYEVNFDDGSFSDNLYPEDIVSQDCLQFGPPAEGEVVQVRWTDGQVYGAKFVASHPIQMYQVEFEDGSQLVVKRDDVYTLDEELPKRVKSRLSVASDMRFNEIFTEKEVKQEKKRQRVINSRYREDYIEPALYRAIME
PLK1 PBD inh – inhibitors of human PLK1 polo-box domain binding | actives 2.8% (n = 360,000) | Potency, µM, without a hit: max response, negative = inhibition, most hits filed as inhibitors | Plk1 PBD binding of FITC phosphopeptide, fluorescence polarization | P53350; also: series mostly up to about 57 µM; % is scaled to controls: 0 for no effect and ±100 for the full control effect; nearly all actives have a fitted effect of over 65% in size
G9a block – G9a (human) methyltransferase inhibition | actives 8.8% (n = 350,000) | Potency, µM (series often up to 102 µM), without a hit: at the top dose activity, negative = inhibition, actives largely listed as inhibitors | G9a H3K9 monomethylation, AlphaScreen, 2 h; also: % is scaled to controls: 0 for no effect and ±100 for the full control effect; nearly all actives have a fitted effect of over 75% in size
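Methyltransferase reactions run at room temperature for 2 h (20 nM enzyme, 500 nM biotin-H3K9 peptide, 20 uM SAM) after a 15 min compound preincubation; product detected by AlphaScreen beads and anti-H3K9me1 antibody.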
HP1b chromo inh – blocks HP1-beta chromodomain binding to methylated histone tails | P83916 | AlphaScreen HP1-beta / biotin-H3K9me3 peptide binding | Potency, µM (highest dose often 114 µM), for inactives: top-dose activity change, negative = inhibition, usual class: inhibitors | actives 0.56% (n = 390,000); also: nearly all actives have a fitted effect of over 70% in size
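HP1-beta protein (50 nM final) preincubated 30 min at room temperature with biotinylated H3(1-18)K9me3 peptide (50 nM) in PBS pH 7.4, 0.01% Tween-20, then compound added for 30 min. AlphaScreen streptavidin donor/nickel chelate acceptor beads (10 ug/mL final), 30 min dark, luminescence read.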
BAZ2B block – BAZ2B (human) inhibition. AID 504333. actives 4.4% (n = 360,000). AlphaScreen BAZ2B-H3K14Ac peptide displacement. Q9UIF8. Potency, µM (titrated, usually from 114 µM), without a hit: at the top dose activity change, negative = inhibition, actives largely listed as inhibitors; also: % is scaled to controls: 0 for no effect and ±100 for the full control effect; nearly all actives have a fitted effect of over 60% in size
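Compounds, titrated to a top concentration of 110 uM, were incubated 30 min at room temperature with preformed BAZ2B/acetyl-K14 H3 peptide complex (50 nM each). Proximity signal was measured by AlphaScreen after 20 min with beads.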
12-LOX inh – ALOX12 (human) lipoxygenase inhibition; P18054; purified 12hLO, xylenol orange hydroperoxide absorbance; Potency, µM (doses to about 108 µM), inactives show at the top dose activity change, negative = inhibition, actives largely listed as inhibitors; actives 1.1% (n = 580,000); AID 1671190; also: % is scaled to controls: 0 for no effect and ±100 for the full control effect
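Purified human 12hLO at 150 nM in 25 mM Hepes, 0.01% Triton X-100, pH 7.0, preincubated 15 min at room temperature with compound. Reaction started with 40 uM arachidonic acid, 30 min at room temperature. Hydroperoxide measured by Fe-xylenol orange, 573/405 nm absorbance ratio.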
Numbers without * were called inactive; u = inconclusive; x = no result given; ! = not confirmed by another sample; [ ] = another dose, or the depositor's remark. Rows were chosen to be rich in hits. Some 9% of all compounds tested hit in one or more screens of this group. Calls follow the shape of the dose curve; as a rule, active = well fitted curve in the direction sought with a large enough effect; inconclusive = small, poorly fitted or top-dose-only effect, or another doubt; inactive = no such curve, though single readings can be large; an effect the other way counts as inactive or inconclusive. Potency is read from the fitted curve at half-maximal effect.

SMILES	JMJD2A Tudor inh	PLK1 PBD inh	G9a block	HP1b chromo inh	BAZ2B block	12-LOX inh
Cc1ccccc1-c1nnc(SCC(=O)NC2CCS(=O)(=O)C2)n1C (stereo unspecified)	-15%	4%	x	23%	x	-2%
C=CCc1ccc(OCCCCNC(C)CC)c(OC)c1 (stereo unspecified)	14µM*	-8%	14µM*	-19%	-32%	0%
O=C1CC2CCCN2C=C1I (stereo unspecified)	18µM*	-13%	x	23%	x	u
CN(CCN1CCOCC1)C(=O)CC1C(=O)NCCN1Cc1ccccc1C(F)(F)F (stereo unspecified)	-10%	-10%	45µM*	46%	-27%	-23%
CN(C)c1ccc(N=Nc2nccs2)cc1	x	-12%	x	x	x	90%
COC(=O)c1ccc([C@H]2Nc3ccc(S(=O)(=O)Nc4ccc(F)cc4)cc3[C@H]3C=CC[C@H]32)cc1	u	x	5.6µM*	-14%	u	5%
CCN(CC)C(=O)CSC1=C(C#N)C(c2ccco2)C(C(=O)OCCOC)=C(C)N1 (stereo unspecified)	79µM*!	-3%	25µM*	26%	u	32%
Cc1ccccc1C(C)NC(=O)c1cc(Cl)c[nH]1 (stereo unspecified)	x	x	x	x	x	-7%
COc1ccccc1C1CC(=O)Nc2cc3c(cc21)OCCO3 (stereo unspecified)	-30%	-3%	-36%[59 µM]	-5%	-32%	u
Clc1ccccc1-c1nnc2sc(-c3ccco3)nn12	-26%	-7%	u	-6%	-20%	-5%
COc1cc(C(=O)N2CCN(C3CCCCC3)CC2)cc(OC)c1OC	56µM*	-9%	x	u	u	2%
CC(C)C(C(=O)O)N1C(=O)/C(=C/c2cccn2C)SC1=S (stereo unspecified)	-25%	40%	-16%[59 µM]	-2%	u	-29%
CS(=O)(=O)NN1C(=O)c2ccccc2NC1c1cccs1 (stereo unspecified)	3.5µM*	u	-34%	8%	12%	-2%
COc1ccc(-c2[nH]n(-c3ccc([N+](=O)[O-])cc3)c(=O)c2C=NCc2ccncc2)cc1	-30%	-13%	2%[59 µM]	4%	49%	-25%
COc1cc(/C=C2/SC(=S)N(Cc3ccccc3)C2=O)cc(Cl)c1O	25µM*	-33%	45µM*	u	13µM*	u
Oc1ccc(/C=N/Nc2ccc(Cl)nn2)cc1O	-18%	0%	-14%	24%	-23%	u
CCc1ccccc1NC(=S)N(Cc1cccc(C)c1)c1cccnc1	-24%	-8%	-18%	13%	-20%	1%
NNC(=S)NCc1ccco1	89µM*	u	4%	1%	-35%	u
O=c1[nH]c(=O)n(-c2cccc(Cl)c2)c2c1CN(Cc1ccco1)CN2	x	x	x	x	x	-8%
O=C(N/N=C/c1ccc([N+](=O)[O-])o1)C1CCCC1	-15%	-2%	-2%[0.501 µM]	26%	-15%	0%
CC(=O)C1=C(C)N(CC(C)C)C(=S)NC1c1ccc(Br)cc1 (stereo unspecified)	x	x	x	x	x	40µM*
COc1ccc2nc(C)cc(SCC(=O)N/N=C/c3ccc(O)cc3O)c2c1	-1%	0%	18%[59 µM]	24%	0%	-11%
O=C(Nc1ccccc1)C1CCN(c2nccs2)CC1	3%	u	50µM*	-16%	-28%	-25%
CCN1CCN(c2oc(COc3cccc(Cl)c3)nc2C#N)CC1	x	x	x	x	x	-58%
CCCCOC(=O)CSC1=C(C#N)C(c2ccccc2OCC)C(C#N)C(=O)N1 (stereo unspecified)	-36%	-14%	29%[0.501 µM]	-3%	50µM*	x
SMILES	JMJD2A Tudor inh	PLK1 PBD inh	G9a block	HP1b chromo inh	BAZ2B block	12-LOX inh
NC(=S)NN=C1CCCCCCCCC1	-19%	-10%	x	4%	x	u
N#Cc1cc(-c2ccccc2)oc1NC(=O)c1ccccc1	12%	-5%	-2%[59 µM]	35%	-1%	0%
COC(=O)c1ccccc1NC(=S)NC(=O)c1ccc2c(c1)OCO2	-8%	u	40µM*	9%	-19%	u
NC(=O)c1c(NC(=O)Cn2nc(C(=O)O)c3ccccc3c2=O)sc2c1CCCC2	-2%	0%	10%	34%	-21%	-9%
O=C(NC1CCCCCC1)C(=S)N1CCOCC1	79µM*	5.3µM*	u	u	u	u
COC(=O)/C(=C/c1cccc(OC)c1)c1ccccc1	x	x	x	x	x	-12%
COCCn1c(C)cc(C(=O)COC(=O)c2cc3c(s2)CCC3)c1C	35µM*	u	45µM*	u	40µM*	0%
Cc1ccc(Cl)cc1Nc1nc(-c2sc(NC(=O)c3ccco3)nc2C)cs1	u	-17%	u	23%	u	-26%
COC(=O)c1ccccc1NC(=O)c1ccc2c(c1)OCCO2	14%	-11%	12%[59 µM]	94%	21%	0%
COc1ccc(C(=O)Nc2ccncc2)cc1OC	-11%	-1%	-11%[12.7 µM]	22%	5%	4%
Cc1ccc(C(=O)NNCC(=O)Nc2ccc(Cl)cc2F)cc1	-13%	-7%	x	33%	x	16µM*
CCN(CC)CCN1c2ccccc2Sc2ccc3ccccc3c21	u	-20%	50µM*	50%	u	u
CCN(CC)S(=O)(=O)c1cccc(NC(=O)c2ccc(C#N)cc2)c1	-12%	1%	20µM*	35%	-17%	-20%
COc1ccc(NS(=O)(=O)c2cc(C(=O)OC(C)C(=O)N3CCOCC3)ccc2Cl)cc1 (stereo unspecified)	-6%	-4%	-32%	37%	-1%	9%
COc1ccc(CCNC(=O)c2nnn(CC(=O)Nc3ccc(C)cc3C)c2N)cc1OC	-29%	-3%	-10%[59 µM]	40%	79µM*	0%
C=CCn1c(=O)[nH]c2nc3cc(N=CN(C)C)c(C)cc3nc2c1=O	2%	u	u	37%	1%	u
CCN1C(=O)C(=O)N(Cc2coc(-c3ccc(C)cc3C)n2)C1=O	x	x	x	x	x	1%
Cc1cc(C(=O)NC(Cc2ccccc2)C(=O)O)c(C)o1 (stereo unspecified)	-16%	-8%	71µM*	-11%	-33%	-9%
O=C(N/N=C/c1cc([N+](=O)[O-])ccc1O)c1cccc(N2CCCC2=O)c1	32µM*	-6%	23%	48%	20µM*	u
Cc1nc(C#N)c(N/N=C/c2cccc(Cl)c2)o1	u	-10%	0%	19%	-11%	40µM*

Assay outcomes as filed in PubChem.
